The full data set covers some 7,900 targets. This sample favours those with a hit. About 0.6% of all pairs of compound and target were hits. A number with no mark means an inactive call.
Legend:
Test in all cases: log2 fold change, soluble protein after heating vs DMSO (PISA); higher = thermal stabilisation; K562 cells, 10 uM, 30 min; active = over 0.2 and 3.5 SD of the protein, either way, in both replicates (recomputed)
[1] = compound: NC(=O)Nc1cc(-c2cccc(F)c2)sc1C(=O)N[C@H]1CCCNC1
In short: (§1)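 K562 cells at 2×10^6 cells/mL were exposed to 10 μM compound for 30 min, then aliquots were heated for 3 min across 48°C-58°C, pooled, and extracted in PBS containing 0.5% NP-40 at 4°C. The supernatant after 21,000xg for 90 min was taken as soluble protein and measured by TMTpro 16plex LC-MS/MS with channel sums equalised. Thermal stability is reported relative to control samples, with values from duplicates. Fold changes are given on a log2 scale.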

[2] = compound: NC(=O)c1cnc(N[C@@H]2CCCC[C@@H]2N)nc1Nc1cccc(-n2nccn2)c1
In short: as §1

[3] = compound: NC1(c2ccc(-c3nc4ccn5c(=O)[nH]nc5c4cc3-c3ccccc3)cc2)CCC1
In short: as §1

[4] = compound: NCC(=O)Nc1ccc(-n2nc(C(F)(F)F)cc2-c2ccc3c(ccc4ccccc43)c2)cc1
In short: as §1

entinostat = compound: Nc1ccccc1NC(=O)c1ccc(CNC(=O)OCc2cccnc2)cc1 [entinostat]
In short: as §1

vorinostat = compound: O=C(CCCCCCC(=O)Nc1ccccc1)NO [vorinostat]
In short: as §1

citarinostat = compound: O=C(CCCCCCNC(=O)c1cnc(N(c2ccccc2)c2ccccc2Cl)nc1)NO [citarinostat]
In short: as §1

silmitasertib = compound: O=C(O)c1ccc2c(c1)nc(Nc1cccc(Cl)c1)c1ccncc12 [silmitasertib]
In short: as §1

[5] = compound: O=C1NC(=O)C(c2cnc3ccccn23)=C1c1cn2c3c(cc(F)cc13)CN(C(=O)N1CCCCC1)CC2
In short: as §1

[6] = compound: c1cc(OCCN2CCCCC2)cc(-c2n[nH]c3ccc(-c4nnc[nH]4)cc23)c1
In short: as §1

entospletinib = compound: c1cn2cc(-c3ccc4cn[nH]c4c3)nc(Nc3ccc(N4CCOCC4)cc3)c2n1 [entospletinib]
In short: as §1

Sequence of UniProt Q13362 (Q13362 whole entry, looked up): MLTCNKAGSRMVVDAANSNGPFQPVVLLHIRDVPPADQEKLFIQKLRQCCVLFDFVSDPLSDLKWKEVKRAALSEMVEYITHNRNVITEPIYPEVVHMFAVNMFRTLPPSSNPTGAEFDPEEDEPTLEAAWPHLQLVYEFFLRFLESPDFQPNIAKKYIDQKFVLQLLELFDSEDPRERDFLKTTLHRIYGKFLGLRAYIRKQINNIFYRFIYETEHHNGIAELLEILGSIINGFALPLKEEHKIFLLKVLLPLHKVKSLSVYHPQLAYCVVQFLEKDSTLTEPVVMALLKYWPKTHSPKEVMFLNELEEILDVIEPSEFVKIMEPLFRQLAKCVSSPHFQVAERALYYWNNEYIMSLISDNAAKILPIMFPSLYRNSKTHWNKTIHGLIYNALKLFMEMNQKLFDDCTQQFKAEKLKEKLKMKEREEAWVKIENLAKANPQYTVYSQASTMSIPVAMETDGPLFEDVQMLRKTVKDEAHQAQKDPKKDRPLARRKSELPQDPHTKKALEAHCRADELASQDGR
Sequence of UniProt Q92871 (Q92871 whole entry, looked up): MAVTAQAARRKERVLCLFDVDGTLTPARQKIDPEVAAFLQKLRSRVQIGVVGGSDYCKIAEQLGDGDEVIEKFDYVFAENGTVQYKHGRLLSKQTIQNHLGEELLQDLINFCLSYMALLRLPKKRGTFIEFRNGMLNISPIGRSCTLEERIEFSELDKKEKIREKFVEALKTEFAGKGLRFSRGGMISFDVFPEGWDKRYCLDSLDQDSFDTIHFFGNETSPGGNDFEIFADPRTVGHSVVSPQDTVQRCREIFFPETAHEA
Sequence of UniProt P53350 (P53350 whole entry, looked up): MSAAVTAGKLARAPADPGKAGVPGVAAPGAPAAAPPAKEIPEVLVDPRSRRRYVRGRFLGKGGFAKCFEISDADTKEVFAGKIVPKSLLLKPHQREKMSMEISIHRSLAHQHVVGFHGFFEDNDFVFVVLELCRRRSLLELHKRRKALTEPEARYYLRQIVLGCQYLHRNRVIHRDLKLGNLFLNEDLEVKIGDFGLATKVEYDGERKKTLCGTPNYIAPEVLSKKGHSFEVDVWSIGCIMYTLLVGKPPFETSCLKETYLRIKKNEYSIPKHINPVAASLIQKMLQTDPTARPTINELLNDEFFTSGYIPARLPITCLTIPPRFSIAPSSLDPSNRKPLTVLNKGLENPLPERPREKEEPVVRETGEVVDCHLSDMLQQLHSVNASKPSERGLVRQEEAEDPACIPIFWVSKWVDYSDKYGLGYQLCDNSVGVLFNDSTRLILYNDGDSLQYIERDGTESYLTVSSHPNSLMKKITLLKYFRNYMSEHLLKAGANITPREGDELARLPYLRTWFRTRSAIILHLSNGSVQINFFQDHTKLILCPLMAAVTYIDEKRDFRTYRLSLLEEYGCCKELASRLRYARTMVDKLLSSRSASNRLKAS
Sequence of UniProt Q9NW08 (Q9NW08 whole entry, looked up): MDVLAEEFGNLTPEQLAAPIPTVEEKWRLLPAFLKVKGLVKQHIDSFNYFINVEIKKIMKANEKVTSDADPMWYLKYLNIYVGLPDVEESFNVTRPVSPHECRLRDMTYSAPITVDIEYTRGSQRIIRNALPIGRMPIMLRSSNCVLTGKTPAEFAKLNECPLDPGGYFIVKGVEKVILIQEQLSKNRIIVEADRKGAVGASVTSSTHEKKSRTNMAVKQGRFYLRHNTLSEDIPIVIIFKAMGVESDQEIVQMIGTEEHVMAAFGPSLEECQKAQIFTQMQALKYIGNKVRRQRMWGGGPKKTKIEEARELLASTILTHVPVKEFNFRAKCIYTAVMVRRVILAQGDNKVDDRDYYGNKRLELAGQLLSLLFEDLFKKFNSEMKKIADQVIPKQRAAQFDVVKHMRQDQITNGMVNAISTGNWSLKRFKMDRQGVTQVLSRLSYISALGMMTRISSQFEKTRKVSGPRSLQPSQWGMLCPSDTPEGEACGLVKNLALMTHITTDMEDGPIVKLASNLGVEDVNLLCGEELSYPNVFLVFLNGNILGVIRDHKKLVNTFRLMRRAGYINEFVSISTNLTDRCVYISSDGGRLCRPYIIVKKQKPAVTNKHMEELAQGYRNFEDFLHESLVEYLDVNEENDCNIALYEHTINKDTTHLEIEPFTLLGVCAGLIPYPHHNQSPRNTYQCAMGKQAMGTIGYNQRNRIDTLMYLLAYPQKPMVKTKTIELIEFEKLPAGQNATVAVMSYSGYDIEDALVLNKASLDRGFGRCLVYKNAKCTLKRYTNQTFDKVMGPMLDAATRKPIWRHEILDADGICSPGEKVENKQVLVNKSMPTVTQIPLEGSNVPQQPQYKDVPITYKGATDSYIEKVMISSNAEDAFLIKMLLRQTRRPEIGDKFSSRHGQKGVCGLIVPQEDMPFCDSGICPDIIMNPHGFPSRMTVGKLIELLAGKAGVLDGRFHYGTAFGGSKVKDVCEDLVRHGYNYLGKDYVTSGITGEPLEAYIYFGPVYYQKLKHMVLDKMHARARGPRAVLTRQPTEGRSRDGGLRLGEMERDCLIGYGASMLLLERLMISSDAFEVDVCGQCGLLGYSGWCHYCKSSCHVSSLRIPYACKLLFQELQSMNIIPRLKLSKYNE
Sequence of UniProt O75340 (O75340 whole entry, looked up): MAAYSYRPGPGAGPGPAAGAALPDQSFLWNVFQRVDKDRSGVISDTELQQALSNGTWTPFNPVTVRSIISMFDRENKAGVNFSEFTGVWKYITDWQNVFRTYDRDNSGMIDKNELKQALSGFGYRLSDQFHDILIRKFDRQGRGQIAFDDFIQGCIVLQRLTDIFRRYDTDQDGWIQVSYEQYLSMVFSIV
Sequence of UniProt Q9H0R6 (Q9H0R6 whole entry, looked up): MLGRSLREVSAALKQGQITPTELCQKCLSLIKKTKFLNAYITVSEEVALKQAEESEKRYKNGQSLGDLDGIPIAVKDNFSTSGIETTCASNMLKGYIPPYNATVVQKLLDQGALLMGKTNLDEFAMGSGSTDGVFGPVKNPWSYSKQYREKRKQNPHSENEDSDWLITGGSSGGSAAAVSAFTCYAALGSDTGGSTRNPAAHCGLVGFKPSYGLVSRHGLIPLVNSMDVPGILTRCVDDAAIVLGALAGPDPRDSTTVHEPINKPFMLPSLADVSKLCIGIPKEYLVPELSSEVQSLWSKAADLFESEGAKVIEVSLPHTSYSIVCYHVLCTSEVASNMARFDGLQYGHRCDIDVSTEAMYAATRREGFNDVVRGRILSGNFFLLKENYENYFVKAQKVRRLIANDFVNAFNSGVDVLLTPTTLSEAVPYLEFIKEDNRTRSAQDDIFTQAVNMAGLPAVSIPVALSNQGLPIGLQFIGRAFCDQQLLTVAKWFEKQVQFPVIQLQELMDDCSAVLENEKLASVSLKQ
Sequence of UniProt Q9NVM4 (Q9NVM4 whole entry, looked up): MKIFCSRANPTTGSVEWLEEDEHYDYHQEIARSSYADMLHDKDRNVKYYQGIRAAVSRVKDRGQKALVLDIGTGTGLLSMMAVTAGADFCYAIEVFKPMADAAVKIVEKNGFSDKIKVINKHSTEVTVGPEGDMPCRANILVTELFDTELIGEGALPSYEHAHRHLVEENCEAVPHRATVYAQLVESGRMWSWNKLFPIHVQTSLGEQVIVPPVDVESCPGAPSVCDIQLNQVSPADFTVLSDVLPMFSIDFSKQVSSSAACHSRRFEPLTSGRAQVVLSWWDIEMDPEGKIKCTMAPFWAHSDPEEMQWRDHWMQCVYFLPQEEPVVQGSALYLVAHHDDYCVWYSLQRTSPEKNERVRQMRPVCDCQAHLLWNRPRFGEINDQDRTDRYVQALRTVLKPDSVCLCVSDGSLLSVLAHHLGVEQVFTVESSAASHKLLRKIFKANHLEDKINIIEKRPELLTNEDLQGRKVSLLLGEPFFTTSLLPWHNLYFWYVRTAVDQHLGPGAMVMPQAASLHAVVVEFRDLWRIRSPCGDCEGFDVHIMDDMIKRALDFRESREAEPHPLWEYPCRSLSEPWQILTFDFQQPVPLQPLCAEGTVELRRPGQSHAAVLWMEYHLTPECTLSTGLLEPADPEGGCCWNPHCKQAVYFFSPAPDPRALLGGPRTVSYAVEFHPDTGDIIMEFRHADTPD
Sequence of UniProt P50336 (P50336 whole entry, looked up): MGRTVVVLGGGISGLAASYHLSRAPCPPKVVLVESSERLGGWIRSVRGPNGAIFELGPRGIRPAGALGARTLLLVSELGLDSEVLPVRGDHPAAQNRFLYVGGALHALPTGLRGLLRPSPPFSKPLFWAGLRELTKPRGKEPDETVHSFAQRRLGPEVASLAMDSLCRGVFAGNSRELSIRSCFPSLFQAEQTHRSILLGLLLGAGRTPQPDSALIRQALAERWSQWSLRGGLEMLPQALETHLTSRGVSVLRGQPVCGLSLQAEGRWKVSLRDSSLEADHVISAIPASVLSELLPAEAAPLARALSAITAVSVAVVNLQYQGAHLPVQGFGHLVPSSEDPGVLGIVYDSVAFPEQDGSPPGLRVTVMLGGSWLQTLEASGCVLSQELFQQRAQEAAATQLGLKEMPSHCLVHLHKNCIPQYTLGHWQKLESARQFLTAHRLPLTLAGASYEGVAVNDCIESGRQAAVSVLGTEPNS
Sequence of UniProt Q8N5Y8 (Q8N5Y8 whole entry, looked up): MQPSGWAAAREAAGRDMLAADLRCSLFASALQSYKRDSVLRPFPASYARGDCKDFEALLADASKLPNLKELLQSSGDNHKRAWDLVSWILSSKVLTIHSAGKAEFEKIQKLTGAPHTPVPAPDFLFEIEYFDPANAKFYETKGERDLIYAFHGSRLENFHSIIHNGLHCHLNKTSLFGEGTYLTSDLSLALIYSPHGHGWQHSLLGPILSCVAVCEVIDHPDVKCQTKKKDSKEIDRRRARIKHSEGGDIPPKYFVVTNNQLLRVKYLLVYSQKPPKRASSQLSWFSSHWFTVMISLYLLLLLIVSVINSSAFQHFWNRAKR
Sequence of UniProt P28072 (P28072 whole entry, looked up): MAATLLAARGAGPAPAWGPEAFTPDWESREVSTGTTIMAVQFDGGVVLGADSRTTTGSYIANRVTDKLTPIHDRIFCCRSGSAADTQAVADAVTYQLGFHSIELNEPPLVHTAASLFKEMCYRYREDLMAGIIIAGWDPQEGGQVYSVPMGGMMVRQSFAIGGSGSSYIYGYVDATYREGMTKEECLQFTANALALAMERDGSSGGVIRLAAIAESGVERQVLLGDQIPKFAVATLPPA

Target	log2 fold change [1]	log2 fold change [2]	log2 fold change [3]	log2 fold change [4]	log2 fold change (entinostat)	log2 fold change (vorinostat)	log2 fold change (citarinostat)	log2 fold change (silmitasertib)	log2 fold change [5]	log2 fold change [6]	log2 fold change (entospletinib)
PTTG1IP (UniProt P53801)	-0.033	0.026	-0.222	0.065	0.12	-0.077	-0.017	0.083	0.017	0.07	-0.044
POLR2M (UniProt P0CAP2)	-0.03	0.035	-0.045	-0.085	-0.032	-0.091	-0.019	0.043	0.009	-0.008	-0.059
PEX13 (UniProt Q92968)	-0.03	-0.086	-0.101	-0.034	-0.051	-0.195	0.023	0.025	0.026	-0.015	0.012
PLCG1 isoform 2 (UniProt P19174)	0.01	-0.193	-0.197	-0.109	0.04	-0.003	0.059	0.01	0	-0.066	0.021
PLCL1 (UniProt Q15111)	0.05	-0.035	-0.069	-0.01	0.043	-0.012	0.02	-0.475	-0.854 (active)	0.05	-0.099
PIK3C3 (UniProt Q8NEB9)	0.068	0.117	-0.018	-0.015	-0.03	-0.038	-0.038	0.051	0.078	-0.041	0.039
PELP1 (UniProt Q8IZL8)	0.071	-0.068	-0.046	0.071	-0.022	-0.003	0.038	0.078	-0.084	-0.027	-0.041
PSMC2 (UniProt P35998)	0.014	-0.013	0.026	0.091	-0.025	-0.018	-0.04	-0.015	0.087	-0.086	0.02
PPP2R5E (UniProt Q16537)	0.015	-0.039	-0.078	-0.09	-0.021	0.118	0.058	-0.014	-0.016	0.163	-0.078
PPOX (UniProt P50336)	-0.042	-0.228	-0.182	-0.009	0.04	0.003	0.02	0.158	0.094	0.018	0.028
PTGES3 (UniProt Q15185)	-0.043	-0.006	-0.123	0.017	0.075	0.002	0.111	-0.002	-0.142	0.054	-0.005
PRKAR1A (UniProt P10644)	-0.052	0.191	0.301	-0.041	-0.068	-0.16	0	0.166	0.063	-0.04	0.389
PIK3R1 (UniProt P27986)	-0.08	-0.056	-0.016	-0.021	-0.026	0.029	0.007	-0.013	0.028	0.126	-0.045
PSMD1 (UniProt Q99460)	0.086	0.007	-0.013	0.068	0.006	0.013	0.014	-0.019	0.094	-0.057	-0.012
PSMD8 (UniProt P48556)	-0.035	0.042	-0.07	0.009	-0.009	0.016	-0.015	0.007	0.019	-0.101	0.012
PRPF31 (UniProt Q8WWY3)	-0.076	-0.138	-0.241	-0.065	0.071	0.182	0.042	-0.038	-0.194	-0.038	0.025
PRMT3 (UniProt O60678)	0.042	-0.05	-0.187	-0.034	0.055	0.041	0.042	-0.023	-0.027	-0.027	-0.036
POLR2G (UniProt P62487)	0.061	0.153	-0.008	0.003	-0.034	-0.148	-0.009	0.004	0.009	-0.037	0.183
PC (UniProt P11498)	-0.025	0.027	-0.084	0.004	-0.003	-0.044	0.053	-0.122	-0.099	0.112	0.002
PECAM1 (UniProt P16284)	0.005	0.092	0.034	0.053	-0.13	-0.057	0.033	-0.039	-0.064	-0.023	-0.071
PPP2R5C isoform 5 (UniProt Q13362)	0.003	0.011	-0.134	-0.027	0.018	-0.044	0.169	-0.005	-0.053	-0.01	-0.012
PYGB (UniProt P11216)	0.209	-0.077	-0.018	-0.041	-0.003	0.063	0.033	-0.005	-0.105	-0.105	-0.156
PSMD2 (UniProt Q13200)	-0.018	0.012	0.005	0.038	-0.024	0.01	-0.006	-0.018	0.03	-0.082	-0.002
PSMA3 (UniProt P25788)	0.03	0.022	0.071	0.058	-0.027	-0.029	0.005	-0.002	0.102	-0.056	0.009
POLA1 (UniProt P09884)	-0.014	-0.068	-0.225	-0.04	0.07	0.054	0.155	0.021	-0.113	0.227	-0.106
PIK3CB (UniProt P42338)	-0.057	-0.106	-0.008	-0.102	0.014	0.001	0.003	-0.053	-0.039	-0.049	0.033
PRKCD (UniProt Q05655)	-0.086	-0.05	-0.081	-0.031	0.024	0.031	0.006	0.045	-0.06	-0.083	0.018
PDCD2L (UniProt Q9BRP1)	0.058	1.21 (active)	-0.018	-0.101	0.036	0.023	0.06	0	-0.092	-0.001	-0.012

Target	log2 fold change [1]	log2 fold change [2]	log2 fold change [3]	log2 fold change [4]	log2 fold change (entinostat)	log2 fold change (vorinostat)	log2 fold change (citarinostat)	log2 fold change (silmitasertib)	log2 fold change [5]	log2 fold change [6]	log2 fold change (entospletinib)
PLCB3 (UniProt Q01970)	-0.005	-0.086	-0.141	-0.023	0.037	-0.008	-0.007	0.008	0.005	0.064	0.028
PDCD4 (UniProt Q53EL6)	-0.001	0.011	-0.087	-0.064	-0.044	0.042	0.059	0.145	-0.041	0.092	-0.002
POTEI (UniProt P0CG38)	-0.058	0.061	0.139	0.124	-0.004	-0.016	-0.009	-0.03	-0.053	-0.004	-0.074
PRIM1 (UniProt P49642)	-0.008	-0.016	-0.093	-0.056	0.041	0.065	0.063	0.089	0.023	-0.037	0.062
PLBD1 (UniProt Q6P4A8)	0.008	-0.061	-0.076	-0.039	0.008	-0.038	-0.018	0.003	-0.027	0.409	0.011
PPP1R14A (UniProt Q96A00)	-0.051	0.101	0.02	0.029	0	0.105	0	-0.089	-0.014	0.018	0
POLR3B (UniProt Q9NW08)	-0.05	0.017	-0.124	-0.009	-0.014	0.088	-0.022	0.111	0.104	-0.047	0
PLK1 (UniProt P53350)	-0.399 (active)	0.033	-0.024	0.005	-0.005	0.002	0.019	-0.135	0.032	-0.103	-0.022
QRSL1 (UniProt Q9H0R6)	-0.092	-0.007	-0.218	-0.089	0.006	-0.063	0.053	-0.049	-0.084	-0.036	-0.008
PKN1 isoform 2 (UniProt Q16512)	-0.508 (active)	-0.141	-0.118	-0.128	0.039	0.042	0.024	0.024	-0.131	-0.157	0.014
PMPCB (UniProt O75439)	-0.03	0.024	-0.02	0.023	-0.043	-0.009	0.037	-0.103	-0.012	0.023	-0.043
PDCD6 (UniProt O75340)	-0.066	-0.08	0.117	-0.106	0.081	0.028	0.064	-0.022	-0.096	-0.024	0.024
PSMD9 (UniProt O00233)	0.041	0.017	0.022	0.072	0.017	0.086	0.029	-0.013	-0.027	0.005	-0.034
PSMC4 (UniProt P43686)	0.018	-0.016	0.028	0.027	-0.023	-0.023	-0.015	-0.015	0.043	-0.051	-0.008
PRMT7 (UniProt Q9NVM4)	0.034	-0.093	-0.165	-0.021	0.026	-0.023	-0.032	0.067	-0.103	-0.05	0.055
PSMB6 (UniProt P28072)	0.024	0.006	0.046	0.044	-0.054	-0.093	-0.046	-0.004	0.044	-0.034	0.008
PTPN23 (UniProt Q9H3S7)	-0.039	0.011	-0.081	-0.063	0.06	0.05	0.05	0.037	-0.065	-0.024	-0.031
PLD3 (UniProt Q8IV08)	0.008	-0.005	-0.177	-0.051	0.009	0.022	0.034	0.006	0.024	0.067	-0.01
PMM1 (UniProt Q92871)	0.005	0.006	-0.01	0.002	-0.021	0.113	0.034	-0.005	0.004	-0.012	-0.415 (active)
PML (UniProt P29590)	0.021	-0.027	-0.029	0.015	-0.002	-0.059	0.019	0.088	0.002	-0.042	0.073
PRPF40A (UniProt O75400)	-0.014	-0.001	0	-0.062	0.114	0.048	0.079	-0.038	0.003	-0.067	0.057
QKI (UniProt Q96PU8)	-0.057	-0.137	-0.086	-0.084	0.006	0.06	0.026	-0.012	-0.071	0.064	0.065
PFAS (UniProt O15067)	0.06	-0.075	-0.012	-0.054	0.134	0.042	0.049	-0.119	-0.052	0.142	-0.399 (active)
PARP16 isoform 3 (UniProt Q8N5Y8)	0.116	0.077	0.239	-0.036	0.053	0.117	0.006	-0.197	-0.022	-0.065	0.074
POMP (UniProt Q9Y244)	0.106	0.039	-0.029	-0.024	0.05	-0.066	0.026	0.022	-0.022	-0.01	-0.015
PPIL1 (UniProt Q9Y3C6)	-0.054	0.059	0.008	-0.074	-0.001	-0.013	0.015	0.075	0.001	-0.051	0.052
PLEKHM2 (UniProt Q8IWE5)	0.01	-0.102	-0.315 (active)	-0.107	0.024	0.072	0.109	-0.058	-0.009	-0.125	-0.051
